According to PubChem BioAssay (NCI):
The panel holds about 83,000 compounds, 20% with a hit somewhere; the sample as a whole holds those more often.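 Each cell line was grown in a 96-well plate and treated with one concentration of compound for 48 hours. Values below 10 were considered active.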 Activity calls are given as the source filed them.

Assays:
Assay in all cases: NCI-60 one-dose screen, 48 h (100 = growth as untreated, 0 = no growth, -100 = all killed)
Details in all cases: 10 µM unless noted
[1] = test system: SR leukemia
[2] = test system: RPMI-8226 leukemia
[3] = test system: OVCAR-8 ovarian
[4] = test system: OVCAR-5 ovarian
[5] = test system: OVCAR-4 ovarian
[6] = test system: SK-OV-3 ovarian
[7] = test system: IGROV1 ovarian
[8] = test system: OVCAR-3 ovarian
[9] = test system: HS 578T breast
[10] = test system: NCI/ADR-RES ovarian
[11] = test system: T-47D breast
[12] = test system: BT-549 breast
[13] = test system: MDA-MB-435 melanoma
[14] = test system: SW-620 colon
[15] = test system: MCF7 breast
[16] = test system: HCT-116 colon
[17] = test system: KM12 colon
[18] = test system: HCC-2998 colon

Measured: growth

COc1ccc(OC)c(/C=N/Nc2ncnc3c2c(C)nn3C)c1
inactive: [1] 81.4% | [2] 100% | [3] 109% | [4] 93.2% | [5] 118% | [6] 102% | [7] 102% | [8] 107% | [9] 88% | [10] 101% | [11] 84.6% | [12] 101% | [13] 105% | [14] 107% | [15] 85.2% | [16] 109% | [17] 103%

COC(=O)c1c(C)nc(C)c2c1C(=O)C(Br)=C(NCc1ccccc1)C2=O
active: [3] 4.6% | [5] -57.3% | [8] -12.7% | [10] 3.37% | [13] -76.5% | [15] -30.2% | [16] 1.86%
inactive: [1] 27% | [2] 41.1% | [4] 61.5% | [6] 109% | [7] 18% | [9] 76% | [11] 13.7% | [12] 50.9% | [14] 16.7% | [18] 21.8% | [17] 37.1%

Cn1c(=O)c2nc(/C=C/c3ccccc3)c(=O)[nH]c2n(C)c1=S
inactive: [1] 111% | [2] 110% | [3] 105% | [4] 110% | [5] 107% | [6] 118% | [7] 107% | [8] 116% | [9] 107% | [10] 106% | [11] 104% | [12] 110% | [13] 103% | [14] 98.9% | [15] 93.9% | [16] 105% | [17] 104%

Cc1ccc(CNc2ccc3nc(CCC4CCCCC4)[nH]c3c2)cc1
active: [2] -24.6% | [11] 3.58%
inactive: [1] 12.8% | [3] 56.4% | [4] 57.8% | [5] 11% | [6] 60.3% | [7] 25.6% | [8] 28.6% | [9] 55.7% | [10] 40.4% | [12] 88% | [13] 55.6% | [14] 32.3% | [15] 22.1% | [16] 16.3% | [17] 39.3%

O=C(CN1C(=O)S/C(=C\c2ccccc2)C1=O)Nc1ncc(Cc2ccccc2Cl)s1
inactive: [1] 113% | [2] 103% | [3] 93.3% | [4] 103% | [5] 89.6% | [6] 102% | [7] 94.6% | [8] 109% | [9] 102% | [10] 96.2% | [11] 88.1% | [12] 113% | [13] 93.6% | [14] 105% | [15] 92.7% | [16] 94.5% | [18] 105% | [17] 102%

COc1ccc(C2=C(Br)C(=O)c3nc(C)ccc3C2=O)cc1
inactive: [1] 17.3% | [2] 72.5% | [3] 88.8% | [4] 109% | [5] 87.9% | [6] 85.1% | [7] 87.5% | [8] 40% | [9] 90.8% | [10] 97.4% | [11] 72.8% | [12] 93.4% | [13] 103% | [14] 27.2% | [15] 74.7% | [16] 74.1% | [18] 104% | [17] 91.9%

CN1C(=O)/C(=C\c2c(Cl)cccc2Cl)c2ccccc21
inactive: [1] 34.3% | [2] 84.2% | [3] 94.1% | [4] 98.6% | [5] 87.9% | [6] 99.2% | [7] 92.1% | [8] 95.4% | [9] 81.7% | [10] 80.1% | [11] 90.3% | [12] 98.7% | [14] 66.3% | [15] 68.7% | [16] 91.9% | [18] 80.4% | [17] 62.3%
active: [13] 7.16%

CCOC(=O)c1c2c(n3cccc(F)c13)C(=O)c1ncccc1C2=O
inactive: [1] 20.5% | [2] 37.5% | [3] 19.3% | [4] 44.3% | [5] 24.4% | [7] 34.4% | [9] 31.5% | [10] 18.7% | [11] 54.5% | [12] 21.7% | [13] 13.1% | [18] 25% | [17] 19%
active: [6] -4.82% | [8] -11.1% | [14] -7.69% | [15] -23.1% | [16] -10.7%

COCCn1cc(-c2csc(-c3cn(C)c4ccc(Br)cc34)n2)c2cccnc21
inactive: [1] 31.3% | [2] 60.7% | [3] 56.3% | [4] 68.3% | [5] 71% | [6] 71.9% | [7] 80.2% | [8] 80.3% | [9] 63% | [10] 60% | [11] 17.6% | [12] 64.6% | [13] 61.2% | [14] 21.9% | [15] 50.2% | [16] 49.2% | [18] 25.7% | [17] 23.8%

O=c1c2cccc3c(N4CCCC4)ccc(c32)c2nc3ccccc3n12
inactive: [1] 20.2% | [2] 75.7% | [3] 66% | [4] 106% | [5] 78.8% | [6] 79.1% | [7] 57.1% | [8] 98.2% | [9] 67.2% | [10] 83% | [11] 72.2% | [12] 71.2% | [13] 103% | [14] 59.5% | [15] 50.1% | [16] 54.7% | [18] 70.3% | [17] 87.9%

NS(=O)(=O)c1ccc(N=Nc2c(O)n(Cc3ccccc3)c3ccc(Cl)cc23)cc1
inactive: [1] 60.2% | [2] 90.7% | [3] 65.1% | [4] 86.8% | [5] 28.7% | [6] 74.3% | [7] 84% | [8] 89.4% | [9] 44.8% | [10] 82.5% | [11] 79.4% | [12] 81.2% | [13] 79.4% | [14] 79.9% | [15] 75.3% | [16] 69.3% | [18] 101% | [17] 88.5%

Cc1ccccc1/C=C/C(=O)c1cccc(OCCCCOc2cccc(C(=O)/C=C/c3ccccc3C)c2)c1
inactive: [1] 74.4% | [3] 97.6% | [4] 103% | [5] 87.1% | [6] 107% | [7] 96.6% | [8] 104% | [9] 106% | [10] 99.1% | [11] 91.4% | [12] 111% | [13] 95% | [14] 94.6% | [15] 41.5% | [16] 41.6% | [18] 93.4% | [17] 96.7%
active: [2] -6.51%

COC(=O)/C=C1/SC(=Nc2ccc(C(F)(F)F)cc2)N(CCc2c[nH]c3ccc(O)cc23)C1=O
active: [1] -35.5% | [2] -50.3% | [4] -25.9% | [5] -45.6% | [6] -5.47% | [7] -54.2% | [8] -31.1% | [9] 7.87% | [12] -32.7% | [14] 3.9% | [16] -71.9% | [18] -61.4%
inactive: [3] 13.9% | [10] 21% | [11] 17.3% | [13] 24% | [15] 12.5% | [17] 18.3%

Cc1ccc(C2=Nc3c(N)ncnc3NC(c3cccc(Nc4ccnc5cc(C(F)(F)F)ccc45)c3)C2)cc1 (configuration not stated)
inactive: [3] 48.5% | [4] 75.2% | [5] 45.6% | [6] 46.7% | [7] 44.7% | [8] 39.2% | [9] 43.3% | [10] 17.4% | [11] 38.4% | [12] 53.6% | [14] 12.3% | [16] 12.6% | [17] 15.9%
active: [1] -19.3% | [2] -26.6% | [13] -55.4% | [15] 8.09%

Oc1ccc(Cl)cc1/C=N\NC(=S)N/N=C/c1cc(Cl)ccc1O
inactive: [1] 20.2% | [2] 29.8% | [3] 17.6% | [4] 69.7% | [5] 29.6% | [6] 58.6% | [7] 22.2% | [8] 12.7% | [9] 57.9% | [10] 14.7% | [11] 49.9% | [12] 52.7% | [13] 33.9% | [14] 50.3% | [15] 28.3% | [16] 16% | [18] 41.3% | [17] 28.6%

N#C/C(=C\c1c(-c2ccccc2)[nH]c2ccccc12)C(N)=O
active: [1] 9.47%
inactive: [2] 46.2% | [3] 102% | [4] 107% | [5] 62.5% | [6] 93% | [7] 77.1% | [8] 81.2% | [9] 76.5% | [10] 77.6% | [11] 83.7% | [12] 95.6% | [13] 15.7% | [14] 56.9% | [15] 50.4% | [16] 76.9% | [18] 78.9% | [17] 47.9%

O=S(=O)(c1ccccc1)n1cc2c(c1)-c1nc(Nc3ncccn3)sc1CC2
active: [5] -27.9%
inactive: [1] 74.6% | [2] 71.3% | [3] 65% | [4] 95.8% | [6] 66% | [7] 70.4% | [8] 40.3% | [9] 22.4% | [10] 53% | [11] 53% | [12] 63.8% | [13] 61.5% | [14] 65.1% | [15] 49.5% | [16] 23.1% | [18] 85% | [17] 82.8%
